Test results taken from PubChem BioAssay AID1441 (NMMLSC, 2008).
Out of some 220,000 compounds screened, about 830 (0.38%) were called active. How the calls were made is not given here. For the sample, actives were picked, then their nearest neighbours and some compounds at random.

Target: Regulator of G-protein signaling 16 (Homo sapiens) + Guanine nucleotide-binding protein G(o) subunit alpha (Homo sapiens) (UniProt O15492+P09471)
Assay: modulators of RGS16 binding to Galphao, primary screen, biochemical, human proteins, multiplexed bead flow cytometry (AID 1441);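 further: Galphao activated by GDP with aluminum fluoride before binding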
Settings: bead-based flow cytometry RGS16-Galphao binding, fluorescence; at 10 µM; actives lie on both sides

Regulator of G-protein signaling 16 (Homo sapiens) + Guanine nucleotide-binding protein G(o) subunit alpha (Homo sapiens), sequence (O15492 whole entry, looked up): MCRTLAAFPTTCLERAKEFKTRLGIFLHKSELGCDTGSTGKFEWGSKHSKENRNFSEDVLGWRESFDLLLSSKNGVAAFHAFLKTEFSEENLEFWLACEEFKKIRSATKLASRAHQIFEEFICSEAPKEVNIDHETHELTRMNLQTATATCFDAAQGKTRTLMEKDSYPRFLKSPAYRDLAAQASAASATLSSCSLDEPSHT
Regulator of G-protein signaling 16 (Homo sapiens) + Guanine nucleotide-binding protein G(o) subunit alpha (Homo sapiens), sequence (P09471 whole entry, looked up): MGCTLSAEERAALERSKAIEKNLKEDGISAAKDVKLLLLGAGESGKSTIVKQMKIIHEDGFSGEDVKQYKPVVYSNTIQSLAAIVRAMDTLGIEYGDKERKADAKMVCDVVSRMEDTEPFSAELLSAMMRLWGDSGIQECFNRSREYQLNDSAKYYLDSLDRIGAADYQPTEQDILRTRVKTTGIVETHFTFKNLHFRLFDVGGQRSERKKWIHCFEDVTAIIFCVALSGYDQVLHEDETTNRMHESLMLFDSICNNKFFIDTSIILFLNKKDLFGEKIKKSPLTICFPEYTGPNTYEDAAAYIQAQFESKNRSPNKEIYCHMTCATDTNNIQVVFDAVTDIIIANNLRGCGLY

Binding response (% of control), inactive:
C/C(=N\NC(=O)c1cccnc1)c1ccc(-c2ccccc2)cc1 95.2%, CN1CCN(S(=O)(=O)c2ccc(N3CCN(S(=O)(=O)c4cccs4)CC3)nc2)CC1 98.8%, CCc1nc(NCCO)c(C#N)c2c1CCCC2 92.9%, Cc1cccc(C)c1NC(=O)CNC(=O)Cc1ccc(Br)cc1 98.2%, Cc1ccc(C)c(NC(=O)C(OC(=O)c2ccc(C)s2)c2ccccc2)c1 (stereo not given) 112%, COc1ccc(/C(O)=C2\C(=O)C(=O)N(Cc3ccco3)C2c2ccc(OC)cc2OC)cc1 (stereo not given) 97.2%, COc1ccc(NS(=O)(=O)c2ccc(NC(=S)NC(=O)CC(C)C)cc2)cc1 98.4%, NC(=O)c1nnsc1-c1ccc(-c2snnc2C(N)=O)cc1 103%, NC(=O)CC(NC(=O)Cc1cccc2ccccc12)c1ccc(NCc2cc(F)ccc2F)c([N+](=O)[O-])c1 (stereo not given) 100%, O=C(Nc1ccc2cn[nH]c2c1)c1ccc(S(=O)(=O)N2CCOCC2)cc1 92.3%, COc1cccc(C2Nc3cccc4cccc(c34)N2)c1 106%, O=C1C2C3C=CC(C3)C2C(=O)N1c1ccc(S(=O)(=O)Nc2nccs2)cc1 (stereo not given) 93.2%, Cc1nn(-c2ccccc2)c(=O)c2noc(C)c12 102%, CCC(C)NC(=O)C1c2ccccc2Oc2ccccc21 (stereo not given) 103%, CCOC(=O)CSc1nc2c(c(=O)n(C)c(=O)n2C)n1Cc1ccccc1F 102%, CCN(CC)c1ccc(/C=N/NC(=O)c2cnccn2)c(O)c1 94.6%, C/C(=N\OCC(=O)Nc1ccc(Br)cc1)c1cccs1 99.8%, O=C(CN1CCN(c2ccc(Cl)cc2)CC1)N1CCCC1 101%, CC(C)(C)NC(=O)COC(=O)c1cc(Cl)ccc1[N+](=O)[O-] 100%, CC(=O)N1N=C(c2ccncc2)OC1(Cc1ccccc1)Cc1ccccc1 96.5%, COc1ccccc1C(=O)n1nc(-c2ccccc2)nc1N 102%, CCN(CC(=O)Nc1ccc(Cl)c(S(=O)(=O)N(C)C)c1)Cc1nc2ccccc2c(=O)[nH]1 107%, CC(C)n1c(=O)[nH]c2cc(C(=O)Nc3ccccc3)ccc21 107%, COc1ccc(S(=O)(=O)N(C)C)cc1NC(=O)CSc1ncccn1 101%, COc1ccc2[nH]c(C(=O)Nc3ccccc3Cl)cc2c1 97.5%, COC(=O)c1c(C)[nH]c(C)c1-c1ccc([N+](=O)[O-])cc1 85.3%, COc1cc(/C=C/C(=O)N2c3ccccc3Sc3ccc(C(F)(F)F)cc32)cc(OC)c1OC 97%, CCOc1ccccc1NC(=O)CCN1CCN(S(=O)(=O)c2ccc(OC)cc2)CC1 102%, C/C=C/c1ccc(OCCCCN2CCC(C)CC2)c(OC)c1 95%, CCOC(=O)C1=C(C)NC(=O)N(C(C)=O)C1c1ccc(Cl)cc1 (stereo not given) 109%, O=C(/C=C/c1ccco1)Nc1cccc(-c2nc3ccccc3[nH]2)c1 98.3%, CC(C)Oc1ccc(CCc2nnc(SCC(=O)O)n2-c2ccccc2)cc1 99.7%, O=C(Nc1cccnc1Oc1ncnc2cc(Cl)ccc12)c1ccc(F)cc1 102%, CCc1ccc(NC(=O)CSc2nc3ccccc3c(=O)n2CCN2CCOCC2)cc1 97.8%, CCc1cccc(C)c1NC(=S)N(CCCN1CCN(C)CC1)Cc1cccs1 105%, Cc1nn(-c2ccccc2)c(C)c1C(=O)OCC(=O)NC(=O)NC1CCCCC1 98.5%, CC(C)(CNC(=O)c1ccc(Cl)c(S(=O)(=O)N2CCc3ccccc3C2)c1)N1CCOCC1 96.9%, CC(Sc1nnc2c(n1)C1CCC2(C)C1(C)C)C(=O)Nc1ccccc1 (stereo not given) 102%, Cn1c(CCCOc2ccc(Cl)cc2Cl)n[nH]c1=S 101%, CSCC[C@H](NC(=O)CCCn1nnc2ccccc2c1=O)C(=O)O 104%, CN(C(=O)COC(=O)c1cc(-c2ccco2)nc2ccccc12)C1CCS(=O)(=O)C1 (stereo not given) 89.7%, CCOC(=O)c1c(CC(C)C)csc1/N=C/C1=C(O)CCCC1=O 103%, O=C(Cc1cccs1)Nc1cccc(-c2nc3ccccc3[nH]2)c1 97.3%, CN1CCN(C(=O)C2C3C=CC(C3)C2C(=O)O)CC1 (stereo not given) 102%, Cc1ccsc1C1C(C#N)=C(N)OC2=C1C(=O)CC(C)(C)C2 (stereo not given) 118%, O=C(NCCc1ccccc1)/C(=C\c1ccc([N+](=O)[O-])cc1)NC(=O)c1ccccc1 101%, Cc1ccc(Cl)cc1NC(=S)N(CCN(C)C)Cc1cccs1 99.5%, CCCNC(=O)c1c(Cl)cnn1-c1ccc(C)cc1 99.5%, COc1ccccc1-n1c(=S)[nH]c2c(sc(=S)n2-c2ccc(C)cc2C)c1=O 94.4%

Binding response (% of control), active:
COc1cc(C(=O)Nc2cc(C(F)(F)F)ccc2N2CCOCC2)ccc1O 9.57%, Oc1ccc(N=Nc2nccs2)c(O)c1 -16.2%, CCOC(=O)CSc1nc2c(c(=O)n(Cc3ccccc3Cl)c(=O)n2C)n1C -55.5%, FC(F)Oc1ccccc1C1CC(c2ccc(Br)s2)Nc2ncnn21 (stereo not given) 215% [activator], Cn1c(=O)c2c(n(Cc3ccccc3)c1=O)NC(=O)C2CC(=O)N1CCc2ccccc2C1 (stereo not given) -1.02%, CN1CCN(C(CNS(=O)(=O)c2cccs2)c2cccnc2)CC1 (stereo not given) -5.62%, Cc1ccc(-n2c(SCC(=O)Nc3ncc(Cl)cc3Cl)nc3ccccc32)cc1 13.7%, Cc1ccccc1NC(=S)N(CCCN1CCOCC1)Cc1cccs1 181% [activator], O=C(Nc1ccccc1)c1cc2ccccc2[nH]1 13.8%, Nc1ccc(C(=O)OCC(=O)NC2CCS(=O)(=O)C2)cc1[N+](=O)[O-] (stereo not given) -10.3%, Cc1ccc(C)c(OCC(=O)N2CCN(C(=O)c3ccco3)CC2)c1 24.4%
